Source: PubChem (several laboratories)
ADAM10 inh = inhibits human ADAM10 | O14672 | recombinant ADAM10, EDANS/DABCYL FRET peptide cleavage, 3 h | inhibition, % at 7 µM | hit rate 0.62% among 370,000;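 active means inhibition above a per-campaign cutoff equal to the mean of compounds falling between control-based bounds plus 3 SD, cut at about 20% in these data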;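 further: 0% = DMSO wells while the 100% control is not disclosed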
Target sequence (O14672 214-748 limits assumed): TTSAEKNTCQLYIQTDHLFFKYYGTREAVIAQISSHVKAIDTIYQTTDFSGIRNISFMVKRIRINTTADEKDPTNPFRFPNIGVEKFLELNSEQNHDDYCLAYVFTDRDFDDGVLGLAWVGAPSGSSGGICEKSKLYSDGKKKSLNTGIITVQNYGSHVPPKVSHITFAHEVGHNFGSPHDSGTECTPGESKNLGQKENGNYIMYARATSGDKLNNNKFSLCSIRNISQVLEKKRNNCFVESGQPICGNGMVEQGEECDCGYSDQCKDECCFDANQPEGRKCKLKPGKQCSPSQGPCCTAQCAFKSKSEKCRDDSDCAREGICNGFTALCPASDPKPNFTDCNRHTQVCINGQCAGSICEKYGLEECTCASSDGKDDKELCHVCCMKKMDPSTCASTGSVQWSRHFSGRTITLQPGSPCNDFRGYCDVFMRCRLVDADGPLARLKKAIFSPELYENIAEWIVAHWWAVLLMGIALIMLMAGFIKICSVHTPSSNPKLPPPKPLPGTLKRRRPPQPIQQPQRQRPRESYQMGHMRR
KLK7 zymogen act = activators of human kallikrein-7 zymogen. P49862. purified proKLK7, EDANS-DABCYL substrate fluorescence; 100% is mature enzyme control, 0% vehicle. activation, % at 7 µM. hit rate 0.9% among 370,000. AID 652039;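 active means activation above the mean of all tested compounds plus 3 SD, computed per campaign excluding outliers beyond control limits, cut at about 13% in these data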
NR3A LBD binder = modulators (binders) of human NR3A ligand-binding domain | NR3A LBD differential scanning fluorimetry, Tm shift; 0% = protein alone, 100% = glycine-bound protein | Tm shift relative to glycine control, % at 25 µM | hit rate 2.5% among 340,000 | AID 1259313;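 active means melting temperature shift of at least 10% of the positive control shift, at one fixed dose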
ADAM17 inh = inhibitors of human ADAM17 | P78536 | recombinant ADAM17, EDANS/DABCYL FRET peptide cleavage | inhibition, % at 6.95 µM | hit rate 0.83% among 370,000 | AID 720648;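 active means inhibition above the mean of compounds lying between control limits plus 3 SD, set per campaign, cut at about 8.5% in these data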;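 further: 0% = DMSO-only wells as the low control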
FAS TE block = FAS thioesterase (human) inhibition. recombinant FAS-TE, OMFH fluorogenic substrate, fluorescence endpoint. inhibition, % at 15 µM. hit rate 0.67% among 360,000. AID 602261;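 active means compounds whose normalised, plate-corrected inhibition of enzyme fluorescence in the single-dose primary screen is 50% or more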;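 further: 0% = DMSO with enzyme and 100% = substrate without enzyme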
The depositor's hits bear a star; i = inactive; . = not tested or not shown. Only some compounds are listed: those with a hit (about 4.6% of all), similar ones and a draw of the others.

SMILES	ADAM10 inh	KLK7 zymogen act	NR3A LBD binder	ADAM17 inh	FAS TE block
Cc1cc(C)n2nc(SCc3cccc(F)c3)nc2n1	-4	0	-2	-2	-1
O=C(/C=C/c1ccccc1)c1c[nH]c2ccccc12	0	0	25*	-4	-3
CCCc1c(C(=O)N/N=C/c2ccc(OCc3ccccc3)c(OC)c2)nnn1-c1nonc1N	-4	0	12*	-2	21
C=CCN1C(=O)c2n[nH]c(C(C)C)c2C1c1ccccc1 (stereo unspecified)	3	1	.	0	.
COc1ccccc1C1CCN(C(=O)c2ccccc2)CC1	-2	0	1	4	-2
Cc1ccc(C(=O)Nc2ccc(C)c(S(=O)(=O)Nc3ccccc3Cl)c2)s1	16	0	11*	8	23
C[C@H]1[C@H](c2ccccc2)OC(O)([C@H](Cc2ccccc2)NC(=O)OC(C)(C)C)CN1C (stereo partly specified)	-2	.	.	-6	.
CCN=C1NC(c2cccc(Cl)c2)C(C(=O)OC)=C(C)N1Cc1ccccc1C(F)(F)F (stereo unspecified)	-15	1	.	-1	.
Cc1cc(C)cc(-n2c(C)cc(/C=C3\C(=N)N4N=C(CC(C)C)SC4=NC3=O)c2C)c1	2	-1	-5	-4	34
Nc1nonc1-n1nnc(C(=O)N/N=C/c2ccncc2)c1CSc1ccccc1	0	0	11*	-4	7
O=C(Nc1ccc(C(=O)O)cc1)/C(=C\C=C\c1ccccc1)NC(=O)c1ccccc1Cl	-10	0	-29	0	1
C[C@@H]1COc2cccc(NC3CC3)c2S(=O)(=O)N1	-14	0	.	-5	.
O=C(O)c1cnn(-c2ccccc2)c1-n1cccc1	-2	-1	0	1	-6
O=S(=O)(c1ccc(Cl)s1)N1CCC(c2cn3ccccc3n2)CC1	-160	-2	.	-51	.
O=C(N/N=C/c1c[nH]c2ccccc12)c1ccccc1	-2	1	18*	-2	-7
O=C(/C=C(\Nc1ccc(F)cc1)c1ccccc1)c1ccccc1	-7	0	.	-4	.
Cc1ccc(S(=O)(=O)N2CCOC2CNC(=O)C(=O)NCc2ccc(Cl)cc2)cc1 (stereo unspecified)	-5	0	13*	-6	7
O=C1c2ccccc2C(=O)N1/N=C/c1ccc(O)c(O)c1	0	-1	19*	2	-7
O=c1cc(-c2ccc(O)c(O)c2)oc2cc(O)c([C@@H]3O[C@H](CO)[C@@H](O)[C@H](O)[C@H]3O)c(O)c12	3	-1	19*	-3	-8
CCOc1cc(/C=C2\SC(=S)N(NS(=O)(=O)c3ccccc3)C2=O)ccc1O	4	0	-6	-1	-3
O=C(c1cc(-c2cccs2)on1)N1CCN(c2ccc(F)cc2)CC1	4	0	13*	-2	19
CCN(CC)CCN1C(=O)C(O)=C(C(C)=O)C1c1ccc(OC)c(OC)c1 (stereo unspecified)	-1	-1	11*	-5	-2
CCOc1ccc(S(=O)(=O)Nc2ccccc2C(=O)N/N=C/c2c(OC)ccc3ccccc23)cc1	4	-1	22*	4	46
O=[N+]([O-])c1ccc(-c2nc(Nc3ccc(O)cc3)c3ccccc3n2)cc1	-2	0	23*	-3	18
Cc1ccc(C(=O)Nc2cccc(C(=O)N/N=C/c3ccc(O)cc3)c2)cc1	0	0	11*	0	-2
SMILES	ADAM10 inh	KLK7 zymogen act	NR3A LBD binder	ADAM17 inh	FAS TE block
CCCc1c(C(=O)N/N=C/c2c(OC)ccc3ccccc23)nnn1-c1nonc1N	-4	0	31*	3	0
O=C(Nc1ccc(OC(F)F)c(Cl)c1)c1cccc(OC(F)F)c1	.	.	34*	.	32
Cc1cccc(C2=NN(c3ccccc3)[C@H](CO)[C@H]2c2ccc(F)cc2)c1	i	-32	2	i	24
COC(=O)CSc1nnc(-c2ccc(NS(=O)(=O)c3ccccc3)cc2)o1	0	-1	-4	0	-1
C[C@@H]1CCN(C2CC2)S(=O)(=O)c2ccc(N3CC[C@H](O)C3)cc2O1	0	-1	.	1	.
Cc1ccc(S(=O)(=O)N2CCC(c3nc4ccccc4o3)CC2)s1	8	0	.	6	.
O=C(Cc1ccc(Cl)cc1)N/N=C/c1ccccc1	8	1	2	2	-6
O=C(COC(=O)c1ccc(O)cc1O)Nc1ccc2ccccc2c1	-1	0	14*	2	14
